Test results published in PubChem BioAssay (EPA / NIEHS).
Calls of active or inactive are those of the source. How the source made its calls: active means hit-call score of the fitted dose curve at least 0.9, where 1 is the maximum; inactive means score below 0.9.

Tests used:
Settings in all cases: mRNA level, 48 h; actives raise or lower the signal
[1] = read-out: Fatty acid synthase (Homo sapiens) (UniProt P49327); assay: LTEA_HepaRG_FASN: Life Technologies and Expression Analysis (LTEA) Assay for Fatty Acid Synthase (FASN) using HepaRG (AID 2283448)
In short: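 Cells were plated, cultured 48 h, switched to serum-free induction medium, then dosed in duplicate (max 100 uM, half-log dilutions, 0.5% DMSO) for 48 h. RNA was then isolated and FASN quantified by qRT-PCR.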

[2] = read-out: Cyclin D2 (CCND2), CCND2 (gene 894); assay: LTEA_HepaRG_CCND2: Life Technologies and Expression Analysis (LTEA) Assay for Cyclin D2 (CCND2) using HepaRG (AID 2283449)
In short: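 CCND2 transcript levels, quantified by qRT-PCR and normalised to three housekeeping genes, were fitted bidirectionally against 0.5% DMSO. HepaRG cultures were dosed 48 h in duplicate with an 8-point half-log series up to 100 uM.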

[3] = read-out: Cyclin Dependent Kinase Inhibitor 1A (CDKN1A), CDKN1A (gene 1026); assay: LTEA_HepaRG_CDKN1A: Life Technologies and Expression Analysis (LTEA) Assay for Cyclin Dependent Kinase Inhibitor 1A (CDKN1A) using HepaRG (AID 2283450)
In short: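 Differentiated human HepaRG cells, pre-cultured 48 h, were exposed in duplicate for 48 h in serum-free induction medium to eight half-log concentrations up to 100 uM (0.5% DMSO). CDKN1A mRNA was measured by qRT-PCR, normalized to ACTB/GAPDH/POLR2A, bidirectionally fitted versus DMSO.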

[4] = read-out: Cyclin D1 (CCND1), CCND1 (gene 595); assay: LTEA_HepaRG_CCND1: Life Technologies and Expression Analysis (LTEA) Assay for Cyclin D1 (CCND1) using HepaRG (AID 2283451)
In short: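 Differentiated human HepaRG cells in serum-free induction medium were exposed 48 h to eight half-log concentrations up to 100 uM in 0.5% DMSO; mRNA quantified by TaqMan qRT-PCR, normalized to ACTB, GAPDH, POLR2A, fitted bidirectionally versus DMSO.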

[5] = read-out: catalase (CAT), CAT (gene 847); assay: LTEA_HepaRG_CAT: Life Technologies and Expression Analysis (LTEA) Assay for catalase (CAT) using HepaRG (AID 2283452)
In short: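 Expression of CAT was quantified by TaqMan qRT-PCR with ACTB/GAPDH/POLR2A normalization after 48 h chemical exposure of HepaRG. Eight-point half-log series, top 100 uM, in 0.5% DMSO; gain or loss fitted against vehicle.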

[6] = read-out: flavin-containing dimethylaniline monooxygenases 3 (FMO3), FMO3 (gene 2328); assay: LTEA_HepaRG_FMO3: Life Technologies and Expression Analysis (LTEA) Assay for flavin-containing dimethylaniline monooxygenases 3 (FMO3) using HepaRG (AID 2283453)
In short: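 FMO3 transcript quantified by TaqMan qRT-PCR against three housekeeping genes after 48 h chemical exposure of HepaRG cells. Eight-point half-log series, top 100 uM, 0.5% DMSO vehicle; phenobarbital 1mM induction control; up- or down-regulation fitted.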

[7] = read-out: Cytochrome P450 (CYP1A1), CYP1A1 (gene 1543); assay: LTEA_HepaRG_CYP1A1: Life Technologies and Expression Analysis (LTEA) Assay for Cytochrome P450 (CYP1A1) using HepaRG (AID 2283454)
In short: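 Differentiated HepaRG cells in serum-free induction medium were exposed in duplicate for 48 h to eight half-log concentrations up to 100 uM in 0.5% DMSO. CYP1A1 mRNA was quantified by TaqMan qRT-PCR, normalized to ACTB, GAPDH and POLR2A.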

[8] = read-out: CFLAR gene, CFLAR (gene 8837); assay: LTEA_HepaRG_CFLAR: Life Technologies and Expression Analysis (LTEA) Assay for CFLAR gene using HepaRG (AID 2283455)
In short: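 Transcript level by qRT-PCR (normalized to ACTB, GAPDH and POLR2A) after 48 h chemical exposure of HepaRG cells, top concentration 100 uM with half-log steps, 0.5% DMSO vehicle, duplicates; fitted bidirectionally against DMSO baseline.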

[9] = read-out: Forkhead box O1 (FOXO1), FOXO1 (gene 2308); assay: LTEA_HepaRG_FOXO1: Life Technologies and Expression Analysis (LTEA) Assay for Forkhead box O1 (FOXO1) using HepaRG (AID 2283456)
In short: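 FOXO1 transcript quantified by qRT-PCR after 48 h chemical exposure (top 100 uM, half-log steps, 0.5% DMSO) of HepaRG cells, housekeeping-normalized (ACTB/GAPDH/POLR2A). Changes fitted in both directions relative to vehicle.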

[10] = read-out: growth arrest and DNA damage 45 (GADD45A), GADD45A (gene 1647); assay: LTEA_HepaRG_GADD45A: Life Technologies and Expression Analysis (LTEA) Assay for growth arrest and DNA damage 45 (GADD45A) using HepaRG (AID 2283458)
In short: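 Transcript induction or loss, quantified by TaqMan qRT-PCR against three housekeeping genes, is the read-out. HepaRG cells received chemicals for 48 h across eight half-log concentrations from 100 uM in 0.5% DMSO; gain and loss fitted relative to DMSO.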

[11] = read-out: ABC Transporter (ABCB1), ABCB1 (gene 5243); assay: LTEA_HepaRG_ABCB1: Life Technologies and Expression Analysis (LTEA) Assay for ABC Transporter (ABCB1) using HepaRG (AID 2283460)
In short: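 ABCB1 transcript level measured by TaqMan qRT-PCR against three housekeeping genes after 48 h chemical exposure of differentiated HepaRG cells. Top concentration 100 uM, half-log steps, eight points, 0.5% DMSO vehicle; bidirectional fit relative to DMSO.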

[12] = read-out: growth arrest and DNA damage 45 (GADD45B), GADD45B (gene 4616); assay: LTEA_HepaRG_GADD45B: Life Technologies and Expression Analysis (LTEA) Assay for growth arrest and DNA damage 45 (GADD45B) using HepaRG (AID 2283461)
In short: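 Differentiated HepaRG cells, plated 48 h then switched to serum-free induction medium, were exposed 48 h in duplicate to eight half-log concentrations from 100 uM in 0.5% DMSO; mRNA quantified by qRT-PCR, normalized to ACTB/GAPDH/POLR2A, bidirectional fit versus DMSO.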

[13] = read-out: ABC Transporter (ABCB11), ABCB11 (gene 8647); assay: LTEA_HepaRG_ABCB11: Life Technologies and Expression Analysis (LTEA) Assay for ABC Transporter (ABCB11) using HepaRG (AID 2283463)
In short: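 ABCB11 transcript levels quantified by TaqMan qRT-PCR against three housekeeping genes after 48 h chemical exposure of HepaRG cultures. Concentrations up to 100 uM in half-log steps, 0.5% DMSO vehicle; both induction and suppression scored.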

[14] = read-out: ABC Transporter (ABCC2), ABCC2 (gene 1244); assay: LTEA_HepaRG_ABCC2: Life Technologies and Expression Analysis (LTEA) Assay for ABC Transporter (ABCC2) using HepaRG (AID 2283464)
In short: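 HepaRG cells were plated 48 h, switched to serum-free induction medium, then exposed in duplicate for 48 h to 8 concentrations (top 100 uM, half-log steps, 0.5% DMSO). ABCC2 mRNA was measured by qRT-PCR normalized to ACTB/GAPDH/POLR2A; bidirectional fitting versus DMSO.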

[15] = read-out: Broad substrate specificity ATP-binding cassette transporter ABCG2 (Homo sapiens) (UniProt Q9UNQ0); assay: LTEA_HepaRG_ABCG2: Life Technologies and Expression Analysis (LTEA) Assay for ABC Transporter (ABCG2) using HepaRG (AID 2283465)
In short: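 ABCG2 transcript was quantified by TaqMan qRT-PCR against three housekeeping genes in HepaRG cells. Cells were treated in duplicate for 48 h across an 8-point half-log series up to 100 uM, with 0.5% DMSO vehicle. Gain or loss versus DMSO was fit.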

[16] = read-out: ATP-citrate lyase (ACLY), ACLY (gene 47); assay: LTEA_HepaRG_ACLY: Life Technologies and Expression Analysis (LTEA) Assay for ATP-citrate lyase (ACLY) using HepaRG (AID 2283466)
In short: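 ACLY mRNA quantified by qRT-PCR on Fluidigm arrays against three housekeeping genes, after 48 h chemical treatment of HepaRG cells (top concentration 100 uM, half-log steps, 0.5% DMSO vehicle). Up- or down-regulation fitted relative to DMSO.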

[17] = read-out: Peroxisomal acyl-coenzyme A oxidase 1 (ACOX1) gene, ACOX1 (gene 51); assay: LTEA_HepaRG_ACOX1: Life Technologies and Expression Analysis (LTEA) Assay for Peroxisomal acyl-coenzyme A oxidase 1 (ACOX1) gene using HepaRG (AID 2283467)
In short: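 ACOX1 transcript levels were quantified by TaqMan qRT-PCR against three housekeeping genes after 48 h chemical exposure of differentiated human HepaRG cells. Exposure used eight half-log steps topping at 100 uM, 0.5% DMSO vehicle, in duplicate. Bidirectional curve fits were made relative to DMSO.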

[18] = read-out: Forkhead box O3 (FOXO3), FOXO3 (gene 2309); assay: LTEA_HepaRG_FOXO3: Life Technologies and Expression Analysis (LTEA) Assay for Forkhead box O3 (FOXO3) using HepaRG (AID 2283459)
In short: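 FOXO3 transcript measured by qRT-PCR (normalized to ACTB, GAPDH, POLR2A) after 48 h exposure of HepaRG cells in serum-free induction medium. Duplicates, eight half-log concentrations up to 100 uM, 0.5% DMSO; gain or loss fitted against DMSO.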

Measured: AC50

Chain of Fatty acid synthase (Homo sapiens) (P49327 whole entry, looked up): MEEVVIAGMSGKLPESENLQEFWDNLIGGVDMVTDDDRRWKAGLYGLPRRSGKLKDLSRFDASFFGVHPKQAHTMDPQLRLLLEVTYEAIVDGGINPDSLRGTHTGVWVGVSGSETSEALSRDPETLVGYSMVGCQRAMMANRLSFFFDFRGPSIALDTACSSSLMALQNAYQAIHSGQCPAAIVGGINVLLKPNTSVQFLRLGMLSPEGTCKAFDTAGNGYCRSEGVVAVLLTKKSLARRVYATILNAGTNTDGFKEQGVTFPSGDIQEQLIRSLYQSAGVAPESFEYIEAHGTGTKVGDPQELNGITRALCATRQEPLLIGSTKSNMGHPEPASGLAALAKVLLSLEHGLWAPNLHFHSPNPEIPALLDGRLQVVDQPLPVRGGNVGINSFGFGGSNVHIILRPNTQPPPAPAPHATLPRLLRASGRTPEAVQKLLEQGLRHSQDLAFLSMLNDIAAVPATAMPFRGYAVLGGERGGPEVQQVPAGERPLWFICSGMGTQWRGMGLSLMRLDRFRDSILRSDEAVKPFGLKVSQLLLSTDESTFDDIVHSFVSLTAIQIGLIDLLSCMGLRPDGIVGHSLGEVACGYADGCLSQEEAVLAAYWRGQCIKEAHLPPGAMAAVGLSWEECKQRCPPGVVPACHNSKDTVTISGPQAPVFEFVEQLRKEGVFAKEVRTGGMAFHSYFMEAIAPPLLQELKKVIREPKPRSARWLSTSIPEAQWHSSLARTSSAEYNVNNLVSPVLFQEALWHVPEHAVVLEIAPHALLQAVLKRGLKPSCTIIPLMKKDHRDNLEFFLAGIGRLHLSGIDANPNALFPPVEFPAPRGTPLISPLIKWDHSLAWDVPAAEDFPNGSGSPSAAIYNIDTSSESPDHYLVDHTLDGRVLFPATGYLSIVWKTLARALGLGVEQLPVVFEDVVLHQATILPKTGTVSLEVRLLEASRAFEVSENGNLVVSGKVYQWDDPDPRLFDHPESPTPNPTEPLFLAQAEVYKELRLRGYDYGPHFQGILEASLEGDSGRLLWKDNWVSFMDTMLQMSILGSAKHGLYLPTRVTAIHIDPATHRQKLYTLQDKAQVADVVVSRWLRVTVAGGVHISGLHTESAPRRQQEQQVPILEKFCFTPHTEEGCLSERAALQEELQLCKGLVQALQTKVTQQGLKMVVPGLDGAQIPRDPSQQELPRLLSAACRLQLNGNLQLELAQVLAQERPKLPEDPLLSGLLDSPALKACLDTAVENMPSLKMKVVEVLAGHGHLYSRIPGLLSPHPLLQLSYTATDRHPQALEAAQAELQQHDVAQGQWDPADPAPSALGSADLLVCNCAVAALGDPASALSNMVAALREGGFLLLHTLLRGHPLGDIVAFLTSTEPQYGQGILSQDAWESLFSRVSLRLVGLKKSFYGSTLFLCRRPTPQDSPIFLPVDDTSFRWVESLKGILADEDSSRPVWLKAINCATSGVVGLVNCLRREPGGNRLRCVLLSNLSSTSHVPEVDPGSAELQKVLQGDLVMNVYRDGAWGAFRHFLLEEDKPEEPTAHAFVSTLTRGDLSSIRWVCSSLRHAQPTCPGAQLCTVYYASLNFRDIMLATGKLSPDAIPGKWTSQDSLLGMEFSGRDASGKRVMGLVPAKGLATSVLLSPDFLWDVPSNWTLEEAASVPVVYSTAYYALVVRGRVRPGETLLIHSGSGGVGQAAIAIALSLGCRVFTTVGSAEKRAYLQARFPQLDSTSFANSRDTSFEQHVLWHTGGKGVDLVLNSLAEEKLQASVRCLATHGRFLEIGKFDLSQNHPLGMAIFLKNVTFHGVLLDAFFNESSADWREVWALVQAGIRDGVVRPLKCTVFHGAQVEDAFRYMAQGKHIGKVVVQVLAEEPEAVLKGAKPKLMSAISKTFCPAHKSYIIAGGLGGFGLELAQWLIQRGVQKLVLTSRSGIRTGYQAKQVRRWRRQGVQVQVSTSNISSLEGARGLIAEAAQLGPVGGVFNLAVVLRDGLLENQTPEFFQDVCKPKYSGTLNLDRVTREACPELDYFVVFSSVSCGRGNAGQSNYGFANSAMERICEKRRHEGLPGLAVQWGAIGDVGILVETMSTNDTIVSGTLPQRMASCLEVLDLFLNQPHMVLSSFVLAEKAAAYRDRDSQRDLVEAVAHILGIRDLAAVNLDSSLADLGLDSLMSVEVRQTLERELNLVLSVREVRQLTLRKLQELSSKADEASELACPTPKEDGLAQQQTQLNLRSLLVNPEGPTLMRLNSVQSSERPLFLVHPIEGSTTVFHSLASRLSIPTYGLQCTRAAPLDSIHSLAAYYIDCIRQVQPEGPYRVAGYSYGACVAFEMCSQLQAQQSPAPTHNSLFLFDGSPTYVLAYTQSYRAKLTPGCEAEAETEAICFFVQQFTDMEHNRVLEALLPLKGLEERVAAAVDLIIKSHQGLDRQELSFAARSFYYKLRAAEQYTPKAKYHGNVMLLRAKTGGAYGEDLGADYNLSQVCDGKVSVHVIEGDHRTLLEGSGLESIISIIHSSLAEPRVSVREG
Chain of Broad substrate specificity ATP-binding cassette transporter ABCG2 (Homo sapiens) (Q9UNQ0 whole entry, looked up): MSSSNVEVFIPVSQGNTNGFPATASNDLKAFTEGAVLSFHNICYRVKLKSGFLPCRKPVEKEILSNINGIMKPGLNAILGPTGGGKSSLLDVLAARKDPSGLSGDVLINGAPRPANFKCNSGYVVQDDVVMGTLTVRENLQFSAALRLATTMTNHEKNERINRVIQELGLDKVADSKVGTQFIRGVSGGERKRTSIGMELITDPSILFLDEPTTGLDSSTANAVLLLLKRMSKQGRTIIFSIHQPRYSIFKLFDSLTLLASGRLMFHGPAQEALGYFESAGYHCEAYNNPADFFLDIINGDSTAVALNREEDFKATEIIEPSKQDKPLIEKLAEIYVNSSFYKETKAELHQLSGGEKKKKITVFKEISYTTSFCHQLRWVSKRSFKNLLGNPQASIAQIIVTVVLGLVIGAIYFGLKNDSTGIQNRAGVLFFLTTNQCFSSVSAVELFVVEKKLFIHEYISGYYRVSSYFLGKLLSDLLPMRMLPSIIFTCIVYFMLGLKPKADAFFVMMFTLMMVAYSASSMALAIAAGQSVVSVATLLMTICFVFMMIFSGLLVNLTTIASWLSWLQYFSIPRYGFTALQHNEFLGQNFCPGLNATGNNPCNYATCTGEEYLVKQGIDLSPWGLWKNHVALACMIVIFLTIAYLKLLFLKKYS

CCOc1ccc2[nH]cc(C(=O)NCc3ccccc3)c(=O)c2n1
inactive: [1] | [2] | [3] | [4] | [5] | [8] | [9] | [10] | [11] | [12] | [13] | [14] | [15] | [16] | [17]
active: [6] 79.6 µM | [7] 34 µM

Cn1c(=O)c2[nH]cnc2n(C)c1=O
inactive: [1] | [2] | [3] | [4] | [5] | [6] | [7] | [8] | [9] | [10] | [11] | [12] | [13] | [14] | [15] | [16] | [17]

OC(Cn1cncn1)(Cn1cncn1)c1ccc(F)cc1F
inactive: [1] | [2] | [3] | [4] | [5] | [6] | [7] | [8] | [9] | [10] | [11] | [12] | [13] | [14] | [15] | [16] | [17]

O=C(O)[C@H](O)[C@@H](O)C(=O)O
inactive: [1] | [2] | [3] | [4] | [5] | [6] | [8] | [9] | [10] | [18] | [11] | [12] | [13] | [14] | [15] | [16] | [17]

c1ccc2ncccc2c1
inactive: [1] | [2] | [3] | [4] | [5] | [6] | [8] | [9] | [10] | [11] | [12] | [13] | [14] | [15] | [16] | [17]
active: [7] 83.2 µM

CCc1cccc(CC)c1N
active: [7] 50 µM
inactive: [1] | [2] | [3] | [4] | [5] | [6] | [8] | [9] | [10] | [11] | [12] | [13] | [14] | [15] | [16] | [17]

C[C@@H](Oc1ccc(CNC(=O)c2cccnc2Oc2ccc3c(c2)OCO3)c(F)c1)C(=O)O
inactive: [1] | [2] | [3] | [4] | [5] | [6] | [7] | [8] | [9] | [10] | [11] | [12] | [13] | [14] | [15] | [16] | [17]
